Measurements: PubChem BioAssay AID526 (National Center for Advancing Translational Sciences (NCATS), 2006)
In all, about 67,000 compounds went through this assay and fewer than 10 were called active. Calls come from the whole dose curve; as a rule, active = well fitted activation curve with a large enough effect (not every such curve was filed as active); inconclusive = small, poorly fitted or top-dose-only effect, or another doubt; inactive = no such curve, though single readings can be large or run the other way. Not all results are given here.

test: Ubiquitin-GFP Assay; conditions: Ubiquitin-GFP reporter cells, proteasome inhibition, GFP fluorescence, untreated = 0%, 10 µM MG-132 = 100%; series mostly up to 45.9 µM
Text: NIH Chemical Genomics Center [NCGC]
NIH Molecular Libraries Screening Centers Network [MLSCN]
The ubiquitin-proteasome pathway is present within all eukaryotic cells and plays roles in normal cellular functions and disease-related dysfunction. Proteins are tagged with a poly-ubiquitin chain that targets them for the proteasome, a multimeric protease, that degrades the protein into peptides and free ubiquitin. The proteasome has a key role in regulating cell cycle and growth and is known to control the levels of cyclins and CDK inhibitors as well as tumor suppressor proteins. Additionally, the activation of NF- B is controlled by ubiquitin-labeling and degradation of the inhibitory protein I B . […] With this in mind, proteasome inhibitors such as MG-132 and PS-341 have been used to inhibit tumor cell growth.
A cellular assay for ubiquitin-proteasome function was used to find chemical probes of this pathway. The assay used an ubiquitin-GFP construct expressed in U2OS cells (BioImage). Under basal conditions little GFP can be detected as it is degraded by the proteasome. However, treatment of the cells with a proteasome inhibitor such as MG-132 results in a rise in GFP levels that can be detected in as little as four hours. We used the Acumen-Explorer laser plate cytometer having a 488 nm laser as an excitation light source to detect the GFP. Compounds were screened in 1536-well plates using qHTS with a concentration-titration series range that varied from 46 uM to 2.9 nM.
NCGC Assay Protocol Summary:
Cells (U20S ps 2042) expressing ubiquitin (G76V-GFP) were maintained in DMEM with Glutamax-1 and high glucose, 10% FBS, 1% (v/v) penicillin-streptomycin, 0.5 mg/mL Geneticin (G418). The cells were seeded in 1536-well plates using a solenoid-based dispenser at 700 cells/5ul in DMEM medium with Glutamax-1 and high glucose containing 0.5% FBS, w/o phenol red, 25 mM HEPES. The plates were incubated at 37 °C/5% CO2 overnight. Then 23 nl of MG-132 in DMSO was added to the control wells at a final concentration of 10 uM. Next, 23 nL of library compounds in DMSO were added to the sample wells. The plates were incubated for 4 hrs at 37 °C/5% CO2. Following this incubation the plates were read on the Acumen using a cell object definition of 15 to 100 um in width and depth and a window of Total Intensity of between 77,200 and 2,720,000 FLU to enumerate GFP-expressing cells.
The %Activity was determined from the basal and MG-132 treated control wells. %Activity was determined by normalizing to the difference in signal between basal cells (0% Activity) and cells incubated with 10 uM of the proteasome inhibitor MG-132 (100% Activity). Concentration-response curves were fitted to the signals arising from the GFP fluorescence.
Assay Protocol Summary Table
Sequence Parameter Value Description
2. Time O/N 37C incubation
4. Compound 23 nL Libraries (46 uM to 2.9 nM)
5. Time 4 hr 37C incubation
6. Detector Acumen Total Intensity, GFP fluorescence (488 ex/515 em)
Keywords: NIH Roadmap, MLSCN, MLI, MLSMR, BioImage, proteasome, ubiquitin-GFP, qHTS, NCGC

Activation (GFP accumulation), inactive:
Cc1cc(=O)n2nc(N3CCCC(C(=O)N4CCN(C)CC4)C3)sc2n1 (stereo not drawn)
CN(C)C(=O)/N=N\C(=O)N(C)C
CCCC(CCC(=O)OC)(C(=O)OCC)c1csc(N)n1 (stereo not drawn)
O=C(CSC1=NCCS1)Nc1nc(-c2ccccc2)cs1
COc1ccc(OC)c(C(=O)CSc2nnc(-c3cccs3)o2)c1
Cc1ccc2cccc(O)c2[n+]1[O-]
COc1ccc(OC)c(NC(=O)CSc2nc3cccnc3n2C)c1
CCCCC(=O)Nc1ccc(C(=O)NCCCn2ccnc2)cc1
CN1[C@H]2CC(OC(=O)[C@@H](CO)c3ccccc3)C[C@H]1[C@H]1O[C@H]12 (stereo partly drawn)
Nc1ccc2c3c(cccc13)C(=O)NC2=O
Cc1ccc(Cn2ccc(NC(=O)C3C4CCC(C4)C3C(=O)O)n2)cc1 (stereo not drawn)
Cc1cccc(N2CCN(Cc3c(C)n(C)n(-c4ccccc4)c3=O)CC2)c1C -18.2% [at 9.17 µM]
Cc1onc(-c2ccccc2Cl)c1C(=O)NCCn1ccc2ccccc21
CCOC(=O)c1cc(-c2ccc(Cl)s2)nc2c1c(C)nn2C
COc1nc(NCc2ccc(Cl)cc2)nc(OC)n1 -9.93% [at 9.17 µM]
COc1ccc(-c2cc(C(F)(F)F)nc(SCCC(=O)NCc3ccco3)n2)cc1
COC(=O)C(C)Sc1ccc2nnc(-c3cccc(F)c3)n2n1 (stereo not drawn)
CCNc1ncc2nc(CCc3ccccc3)c(=O)n(-c3ccc(OC)cc3)c2n1
Cc1nnc(C)n1/N=C/c1ccc(C(C)C)cc1
O=C(CN1CCN(C2CCCCC2)CC1)Nc1ccccc1N1CCCCC1
CS(=O)(=O)N1CCC2(CCN(c3ccncc3)CC2)CC1
COc1ccccc1NC(=O)CSc1nnc(Cc2cccn2C)n1-c1ccc(F)cc1
CNC(=O)CN1C(=O)c2ccccc2S1(=O)=O
Oc1c(CN2CCOCC2)ccc(CN2CCOCC2)c1O -4.99% [at 9.17 µM]
Cc1cc(C)c2nc3c(c([C@H](O)[C@@H]4CCCCN4)c2c1)CC/C3=C/c1ccc(Cl)cc1 1.75% [at 9.17 µM]
O=C(Nc1c[nH]c(=O)[nH]c1=O)Oc1ccccc1 7.84% [at 9.17 µM]
CC(=O)Nc1nc(C)c(Cc2ccccc2)c(=O)[nH]1
O=C(NC(c1ccccc1)c1ccccc1)N1CCN(CCO)CC1
O=C(c1cnccn1)N1CCC2(CCN(Cc3cc(C(F)(F)F)cc(C(F)(F)F)c3)CC2)CC1
CC1(C)NC(=O)N(CCOc2cccc(Oc3ccccc3)c2)C1=O
Cc1ccccc1NC(=O)c1cnn(-c2ccccc2)c1NC(=O)c1ccco1
c1ccc(CSCCc2ccncc2)cc1 0.403% [at 9.17 µM]
CCOC(=O)c1cc2cc(C)ccc2[nH]1
Cn1c(=O)cc(OCCCC(=O)N2CCN(c3ccccn3)CC2)c2ccccc21
COc1ccccc1-n1c(CNC(=O)c2ccccc2)nnc1SCC(=O)Nc1nnc(C)s1
COc1ccccc1-c1nc(NCCNC(C)=O)c2ccccc2n1
CCc1ccc(-c2nnn(Cc3nc4ccccc4s3)n2)cc1
CC(=O)OCC(=O)[C@@]1(O)CC[C@@H]2[C@H]3CCC4=CC(=O)C=C[C@]4(C)[C@]3(F)[C@@H](O)C[C@@]21C
CCC(=O)N1c2ccc(S(=O)(=O)CCC(=O)N3CCN(c4ccccc4)CC3)cc2CC1C (stereo not drawn)
CN(C)c1nc2n(c(=O)n1)CCO2
c1ccc(CCN2CCN=C2Cc2ccccc2)cc1 -3.08% [at 9.17 µM]
COc1ccccc1N1CCN(C(=O)c2cc(-c3ccc(Cl)c(Cl)c3)on2)CC1
Cc1nc(NC(=O)CCC(=O)O)sc1C(=O)N(C)C
CN1CCN(CCCNC(=O)c2cc3c(=O)oc4ccccc4c3s2)CC1
COc1ccc(CC(=O)Nc2nc3n(n2)C(c2ccccc2)CC(=O)N3)cc1OC (stereo not drawn)
COc1c(C)c2c(c(O)c1C/C=C(\C)CCC(=O)O)C(=O)OC2
CN(C)CCSS(=O)(=O)O 9.1% [at 9.17 µM]
CCCn1c(C)nc2c(NCCCCN(CC)CC)nc(C)nc21
CCOC(=O)N1CCN(C(=O)Cc2ccc(-n3c(=S)[nH]c4ccccc4c3=O)cc2)CC1
CCN(CC)CCCCn1c(-c2ccccc2)nc2c(N3CCOCC3)nc(C)nc21
CCN(Cc1ccncc1)C(=O)c1cccc(S(=O)(=O)N2CCOCC2)c1
CN(C)CC/C=C1\c2ccccc2CSc2ccccc21
CC[C@@H]1Cc2cc(O)ccc2C2=C1c1ccc(O)cc1C[C@H]2CC
COc1ccc(C(=O)n2nc(-c3ccc(C)cc3)nc2N)cc1OC
O=C(C1CCC1)N1CCc2cc(S(=O)(=O)NCc3cccnc3)ccc21
CC(C)CNC(=O)c1cc(-c2ccc(Br)cc2)on1
CCn1c(CNC(=O)c2ccc(OC)c(OC)c2)nnc1SCC(=O)Nc1ccccc1
COCCNC(=O)c1snc2ccc(Cl)cc12
O=C(c1cc(C(F)(F)F)cc(C(F)(F)F)c1)N1CCC[C@@]2(CCN(c3ccccn3)C2)C1
COc1ccc(CCNC(=O)CSc2nc(C)nc3c2oc2ccccc23)cc1OC
Cc1nnc(SCC(=O)NCc2ccccc2)s1
COc1ccc2nccc(C(=O)O)c2c1
COC(=O)c1cc(NC(=O)CN2CCC(C(N)=O)(N3CCCCC3)CC2)cc(C(=O)OC)c1
COc1ccc(N(Cc2cc3cc(OC)ccc3[nH]c2=O)S(C)(=O)=O)cc1
O=C(CN1CCOCC1)N1CCCc2c1c(=O)oc1ccc(OCc3ccccc3)cc21
O=C(O)/C(=C/c1c(C(=O)O)[nH]c2cc(Cl)cc(Cl)c12)c1ccccc1
CCCn1c(-c2ccc(F)cc2)nc2c(NC3CCN(Cc4ccccc4)C3)nc(C)nc21 (stereo not drawn)
COc1ccc(N(CC(=O)NC(C)(C)C)C(=O)c2ccco2)cc1
CCOC(=O)c1cnc2sccn2c1=O
COC(=O)Cn1c(=NC(=O)CSCC(=O)Nc2cc(C)on2)sc2ccccc21
Cc1ccc(C)c2[nH]c(=O)c(CCNC(=O)CC(C)C)cc12
COc1cccc(Cn2c(=O)c(C)nc3cnc(Oc4ccccc4)nc32)c1
O=c1c(-c2ccc(F)cc2)nc2cnc(N3CCNCC3)nc2n1Cc1cccs1
Cc1ccc(SCc2cc(=O)[nH]c(N3CCCCC3)n2)cc1
CC(=O)Oc1ccc(C(=O)Nc2nccs2)cc1
CCn1c(=O)cc(SCC(=O)NCc2ccc3c(c2)OCO3)c2ccccc21
Oc1cc2c(cc1O)CN(C(=S)NCCc1ccc(Cl)cc1)CCC2
Cc1ccc(-c2c3c(=O)n(C)c(=O)n(C)c3cn2-c2ccccc2O)cc1
CCCCn1nnnc1NCc1cc(OC)c(OC)c(OC)c1
CC(N)=NCc1cccc(CN)c1
CN1C(=O)C[C@H](c2ccccc2)C1=O
Nc1nc2c(ncn2[C@H]2CC[C@@H](CO)O2)c(=O)n1C(=O)c1ccccc1 -2.15% [at 9.17 µM]
Cc1ccc(-n2ncc3c2ncn2nc(-c4ccco4)nc32)c(C)c1
CCCCC(=O)Nc1cc(C)c2c(=O)oc3ccccc3c2n1
Cc1ccc(NC(=O)NCC(c2cccnc2)N2CCOCC2)cc1 (stereo not drawn)
COc1cc(C2C(C#N)=C(C)NC3=C2C(=O)CC(C)(C)C3)ccc1O (stereo not drawn)
COc1ccc(N2C(=O)c3cccc4cccc(c34)C2=O)nn1
O=C(Nc1nsc(-c2ccccc2)n1)c1ccncc1
C[N+](C)(C)CCCCCNCC12CC3CC(CC(C3)C1)C2
CN(C)c1ccnc2sc3c(=O)n(Cc4ccccc4)cnc3c12
O=C(O)CN(Cc1ccco1)S(=O)(=O)c1ccccc1
CCOCCCNS(=O)(=O)Cc1ccccc1
O=C(O)[C@H](CCc1ccccn1)c1ccccc1 -6.91% [at 9.17 µM]
